Hits are enriched below; roughly 1.5% of the tested compounds scored in any of these assays.
Her2 expr inh: Her2 kinase expression inhibition. P04626. SKBR-3 HER2 protein level, AlphaScreen, 18-24 h; active compounds read low. HER2 level % of control, % at 10 µM. hit rate 0.69% among 65,000. AID 645;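 active = HER2 level under 5% of the carrier-only control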;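 note: 100% = DMSO carrier and 0% = 500 nM PU-H71 HSP90 inhibitor; lower value means stronger loss of Her2 protein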
SKBR3 24h inh: SK-BR-3 proliferation inhibitors | SK-BR-3 viability, CellTiter-Glo ATP luminescence, 24 h; active compounds read low | viability, % at 10 µM | hit rate 0.47% among 41,000 | AID 847;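 active = viability at or below the median of all test compounds minus 3 SD, in both replicates if run twice, cut at about 45% in these data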;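 note: 100% = median untreated cell wells and 0% = median positive control drug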
Hsp90 inh: displaces geldanamycin probe from tumor Hsp90 | hit rate 0.35% among 64,000 | NCI-N417 lysate Hsp90, Cy3B-geldanamycin FP displacement | inhibition, % at 30 µM | P07900;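 active = inhibition above 50%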;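 note: 0% = tracer plus lysate wells and 100% = tracer alone without lysate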
DUSP1 inh: blocks human MKP-1 phosphatase activity. inhibition, %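 (compounds tested at a single concentration somewhere between 10 and 100 µM)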. hit rate 0.15% among 65,000. recombinant MKP-1, OMFP hydrolysis fluorescence. AID 374;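 active = inhibition above about 50%, limit read from the data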;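 note: 0% = DMSO max control wells and 100% = wells with enzyme stopped by NaOH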
Target sequence (P28562 whole entry, looked up): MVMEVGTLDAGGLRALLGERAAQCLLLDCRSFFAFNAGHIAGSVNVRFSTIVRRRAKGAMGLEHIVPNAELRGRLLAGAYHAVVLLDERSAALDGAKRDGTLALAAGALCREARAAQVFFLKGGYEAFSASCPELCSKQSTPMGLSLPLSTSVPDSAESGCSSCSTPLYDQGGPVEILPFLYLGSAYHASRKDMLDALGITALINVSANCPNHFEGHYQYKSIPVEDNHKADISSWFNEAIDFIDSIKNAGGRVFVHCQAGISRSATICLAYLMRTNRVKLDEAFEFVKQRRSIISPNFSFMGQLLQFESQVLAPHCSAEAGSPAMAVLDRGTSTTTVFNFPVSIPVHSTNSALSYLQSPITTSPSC
Cdc25B block: human M-phase inducer phosphatase 2 inhibition; inhibition, %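 (compounds tested at 10 µM final in the well)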; P30305; recombinant Cdc25B, OMFP fluorescence Ex485/Em525; hit rate 0.1% among 65,000; in the data active = inhibition above about 50%
Starred values were filed as active, the others as inactive; / = no result given.

SMILES	Her2 expr inh	SKBR3 24h inh	Hsp90 inh	DUSP1 inh	Cdc25B block
CCc1nnc(NC(=O)c2ccc(S(=O)(=O)N(CC)Cc3ccccc3)cc2)o1	79	53	-4	-7	-8
OCCCc1nc2n(n1)C(c1ccccc1)C=C(c1ccccc1)N2 (stereo unspecified)	107	/	92*	7	2
Cc1ccc(SCCNC(=O)CN2C(=O)c3ccccc3S2(=O)=O)cc1	189	89	/	14	-7
Cc1cccc(NC(=O)c2c(O)c3cccc4c3n(c2=O)CCC4)n1	95	/	50*	11	-17
CNC(=O)c1c(C)nc(SCC(=O)NCc2ccc(OC)cc2)c(C#N)c1-c1ccco1	-33*	/	-6	6	-9
Cc1nn(-c2ccccc2)c2[nH]c(=O)c(CNc3ccc(N4CCOCC4)cc3)cc12	112	73	1	5	-14
COc1ccc(C2=CC(c3ccc(Cl)cc3)n3cnnc3N2)cc1OC (stereo unspecified)	91	40*	/	26	-14
CCCCCCCC/C=C\CCCCCCCC(=O)NCCc1ccc(O)c(O)c1	/	/	84*	/	/
CCOC(=O)c1c(C)oc2c1c(C=NCC1CCCO1)c(O)c1ccccc12 (stereo unspecified)	79	/	64*	35	28
O=c1[nH]n(-c2cccc3cccnc23)c(=O)c2ccccc12	86	98	1	4	-10
N#Cc1ccc(-c2ccco2)nc1SCc1ccccc1	-0.7*	117	-4	29	-1
O=C(Cc1cscn1)c1ccc(O)cc1O	-18*	99	-1	-13	8
CC(C)(CNC(=O)c1cccs1)CNC(=O)c1cccs1	102	/	2	3	-16
C=CCc1c(C)c(C#N)c2nc3ccccc3n2c1N1CCN(C)CC1	116	86	-4	-34	22
N#CC1=C(N)N2C(=C(C#N)C13CCCCC3)SC1CCCCC12O (stereo unspecified)	72	/	-5	3	63*
O=C(NCc1cccnc1)C1c2ccccc2C(=O)N1Cc1ccco1 (stereo unspecified)	90	/	57*	5	-3
O=C(CN1C(=O)C2C3C=CC(C3)C2C1=O)Nc1ccc2c(c1)OCCO2 (stereo unspecified)	98	32*	-3	-8	-1
O=S(=O)(c1ccc2c(c1)C(=NO)c1cc(S(=O)(=O)N3CCCCC3)ccc1-2)N1CCCCC1	-22*	3.5*	-6	28	6
COc1ccc(Nc2nc(N3CCCC3)c3ccccc3n2)cc1	-5.6*	/	-2	-16	-16
Cc1ccc(C)c(N2CCN(c3cc(C)nc4nnnn34)CC2)c1	84	85	-1	6	-9
CC(=O)O[C@H]1C(=O)[C@@]2(C)C([C@H](OC(=O)c3ccccc3)[C@]3(O)C[C@H](OC(=O)[C@H](O)[C@@H](NC(=O)c4ccccc4)c4ccccc4)C(C)=C1C3(C)C)[C@]1(OC(C)=O)CO[C@@H]1C[C@@H]2O (stereo partly specified)	/	/	2	/	/
COc1cccc(N2CCN(c3ncnc4c3[nH]c3ccc(F)cc34)CC2C)c1 (stereo unspecified)	-26*	5.7*	-1	-1	24
COC(=O)CS(=O)(=O)c1nnc([C@H](Cc2ccccc2)NC(=O)OC(C)(C)C)o1	-17*	131	-2	7	4
CSCCC(NC(=O)COc1ccccc1)C(=O)N1CCN(c2ccccc2F)CC1 (stereo unspecified)	97	/	-3	10	-18
O=C(COC(=O)CCCNC(=O)c1ccc(Cl)cc1)NC1CC1	118	/	2	-5	-8
SMILES	Her2 expr inh	SKBR3 24h inh	Hsp90 inh	DUSP1 inh	Cdc25B block
CCCn1cc(S(=O)(=O)CC(=O)N2CCc3ccccc32)c2ccccc21	60	90	/	6	-13
O=C(c1ccc(Cl)cc1)N1CCN(c2nc(N3CCCCC3)nc(N3CCCCC3)n2)CC1	229	117	/	-1	5
CCc1nc(C)ccc1OCC(=O)O	142	/	4	3	-1
O=C(c1sc2ccccc2c1Cl)N(Cc1ccco1)C1CCS(=O)(=O)C1 (stereo unspecified)	171	87	54*	-15	4
NC1CONC1=O (stereo unspecified)	/	/	-1	/	/
Cc1cc2oc(=O)cc(COC(=O)c3cccc(N(C)C)c3)c2cc1C	98	/	-1	0	-9
CN(Cc1nc2ccccc2c(=O)[nH]1)CC(O)COCc1ccco1 (stereo unspecified)	78	/	-6	5	-1
COc1ccc(CCn2c(-c3ccco3)nc3oc4ccccc4c(=O)c3c2=O)cc1	84	89	-3	-12	-1
O=C(O)CCCCCC[C@H]1C(=O)NC(=O)N1CC[C@@H](O)C1CCCCC1	/	/	2	/	/
CC(C)(C)OC(=O)NCCc1nnc(S(=O)(=O)Cc2ccc(Cl)cc2Cl)o1	-16*	80	1	2	2
Cc1ccc(NC(=O)CSc2nnc(-c3ccc(S(=O)(=O)N4CCCC4)cc3)o2)cc1C	15	/	2	53*	-6
Cc1sc2ncnc(Sc3nnnn3-c3ccccc3)c2c1C	-14*	/	1	-22	7
COc1ccc(N2CCN(Cc3cc(=O)oc4cc(C)c(Cl)c(C)c34)CC2)cc1	74	42*	-2	5	0
CCn1c(SCC(=O)Nc2ccc3c(c2)OCO3)nnc1-c1ccccc1O	47	90	12	4	-7
COc1ccc(S(=O)(=O)N(C)CC(=O)N2CCCCCC2)cc1OC	130	/	-1	5	-1
Cc1ccc2c(c1)C(N1CCN(C)CC1)=Nc1cccnc1N2	/	/	0	/	/
COc1cc(N2C(=O)NC3CC2(C)Oc2ccc(Br)cc23)cc(OC)c1OC (stereo unspecified)	127	/	-6	-2	4
O=C1CCC(C(=O)NC2(C(=O)NC3CCCCC3)CCCCC2)N1 (stereo unspecified)	96	28*	/	8	-9
COc1ccc2oc(=O)c(C(=O)N3CCN(C45CC6CC(CC(C6)C4)C5)CC3)cc2c1	82	112	-4	1	6
c1cnc(-c2nnc3n2CCCCC3)cn1	-16*	/	-4	-13	-8
Cc1ccc(-c2c3c(=O)n(C)c(=O)n(C)c3c3c(C)cc(C)nn23)cc1	99	81	0	5	-3
Nc1c(C(=O)NCc2ccc3c(c2)OCO3)c2nc3ccccc3nc2n1CCCN1CCOCC1	3.8*	107	-6	29	-8
COCCNC(=O)c1nn(-c2cc(OC)cc(OC)c2)c(=O)c2ccccc12	108	/	-4	-5	-3
O=S1(=O)Nc2c(ccc3cccnc23)-c2ccccc21	-8.0*	85	35	-12	3
CNC(=O)[C@H]1O[C@@H](n2cnc3c(NCc4cccc(I)c4)ncnc32)C(O)[C@H]1O (stereo partly specified)	/	/	-3	/	/
O=S(=O)(NCc1ccco1)c1cccc2cccnc12	-16*	93	-8	-2	-2
N#CC(C(=O)NC1CCCCC1)c1nc2ccccc2nc1N1CCCCC1 (stereo unspecified)	88	92	0	17	6
Cc1ccc2c(c1)CCCN2C(=O)c1c(C)noc1C	122	125	-15	10	-7

Bioassay records: PubChem, several laboratories
